Test results published in PubChem BioAssay AID504810 (National Center for Advancing Translational Sciences (NCATS), 2011).
The campaign covered roughly 330,000 compounds. About 670 (0.2%) were called active.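 The calls were made as follows: active = activity change below a set negative limit, meaning inhibition stronger than a set level (cut at about -70% in these data); inconclusive = activity change between two set negative limits; inactive = the rest.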 The list comes from a sample in which actives are over-represented; it also holds similar structures and randomly drawn compounds.

What follows are compounds tested against Thyrotropin receptor (Homo sapiens) (UniProt P16473) (assay: Antagonists of the Thyroid Stimulating Hormone Receptor: HTS campaign). Details: TSHR-expressing cells, TSH-stimulated cAMP HTRF, 2 h; at 11.5 µM; hits give low values.
Thyrotropin receptor (Homo sapiens), sequence (P16473 whole entry, looked up): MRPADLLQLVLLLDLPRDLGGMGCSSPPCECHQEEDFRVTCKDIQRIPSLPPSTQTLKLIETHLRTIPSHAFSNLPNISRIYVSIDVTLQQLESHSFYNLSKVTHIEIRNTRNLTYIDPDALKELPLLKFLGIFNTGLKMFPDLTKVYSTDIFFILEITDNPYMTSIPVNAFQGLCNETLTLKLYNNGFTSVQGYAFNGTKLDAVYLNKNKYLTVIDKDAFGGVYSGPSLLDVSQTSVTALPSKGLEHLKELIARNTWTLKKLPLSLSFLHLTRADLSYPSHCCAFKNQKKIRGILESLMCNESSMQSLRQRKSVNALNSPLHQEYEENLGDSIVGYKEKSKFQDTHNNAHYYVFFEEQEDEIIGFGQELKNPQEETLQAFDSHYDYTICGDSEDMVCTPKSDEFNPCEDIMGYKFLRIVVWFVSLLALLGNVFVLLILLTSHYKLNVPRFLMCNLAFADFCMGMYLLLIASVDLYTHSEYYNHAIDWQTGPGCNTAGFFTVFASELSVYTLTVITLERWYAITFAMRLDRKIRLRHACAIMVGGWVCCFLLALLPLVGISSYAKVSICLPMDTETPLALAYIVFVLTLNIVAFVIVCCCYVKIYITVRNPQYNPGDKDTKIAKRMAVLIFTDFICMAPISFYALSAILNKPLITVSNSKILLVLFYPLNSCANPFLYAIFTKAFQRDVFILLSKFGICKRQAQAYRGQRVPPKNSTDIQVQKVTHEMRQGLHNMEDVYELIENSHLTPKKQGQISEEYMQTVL
Text: The thyroid-stimulating hormone receptor (TSHR) is a member of the 7 trans-membrane-spanning receptor (7TMR) family of cell surface receptors. TSHR-mediated hyperthyroidism is important in thyroid pathology. The development of small molecule antagonists of TSHR may lead to therapeutic approaches for TSHR-mediated hyperthyroidism caused by constitutively activating mutations or stimulating auto-antibodies associated with Graves' disease. Graves' disease is the leading cause of hyperthyroidism and is caused by autoantibodies that stimulate TSHR (TsAbs) causing thyroid growth and unregulated overproduction of thyroid hormones and existing treatments have liabilities (agranulocytosis). In addition, TSHRs are known to be expressed in multiple extrathyroidal tissues including bone, brain, kidney, testis, fat and cells of the immune system but the role of the TSHR in these tissues is not clear. Therefore, TSHR antagonists/inverse agonists could be used as probes of extrathyroidal TSHR function. Finally, TSHR inverse agonists, which are a subclass of antagonists that inhibit agonist-independent (or basal or constitutive) TSHR signaling, could be used to inhibit TSH-independent signaling in patients with recurrent or metastatic thyroid cancer who are receiving thyroid hormone to suppress TSH. In collaboration between scientist from the NCGC and the NIDDK, a miniaturized HTRF high-throughput screen was developed. It's a cell based assay, where an anti cAMP antibody contains a fluorescent cryptate tag (excitation 337 nm; emission 620 nm) and the acceptor is cAMP-d2 (excitation 620 nm; emission 665 nm). When antibody and cAMP-d2 interact and are excited by a 337 nm light, a FRET occurs resulting in emission at 665 nm. The assay is competition between cAMP-d2 and cAMP (from the cell lysate). The homogeneous protocol allows for one step dispense after stimulation that is automation friendly. NIH Chemical Genomics Center [NCGC] NIH Molecular Libraries Probe Centers Network [MLPCN] MLPCN Grant: MH090855-01 Assay Submitter (PI): Marvin Gerhengorn
1. 3ul of 200 TSHR freshly harvested cells/well are dispensed into a 1536 TC-treated white solid bottom plate. 2. Through pintool addition, 23nl of compounds and control in 100% DMSO are added to the plate. 3. Then 1ul of EC80 TSH (4nM final) is added to the plate. 4. Assay is incubated at 37 deg C for 2 hours. 5. 2ul of cAMP antibody diluted 1:20 in lysis buffer is added. 6. Immediately following, 2ul of d2 diluted 1:20 in HBSS is added seperately. 7. The assay is incubated for 30 minutes at ambient room temperature. 8. The result is obtained by using a ViewLux read-out with HTRF settings.
% is scaled to controls: 0 for no effect and ±100 for the full control effect.

Activity change, negative = inhibition, inactive:
CC(=O)N1c2ccc(S(=O)(=O)NCCC(=O)N(C)C3CCCCC3)cc2CC1C (centres undefined) 4.56%
CC(C)C[C@H](NC(=O)[C@H](O)[C@H](N)Cc1ccccc1)C(=O)O -6.27%
Cc1cccc(N2CCC(NCc3c(C(=O)N4CCCCC4)nc4c(C)cccn34)CC2)c1 4.5%
CC(C)Cc1nn2c(=O)cc(O)nc2s1 2.07%
CCN(CC(=O)Nc1ccccc1C(F)(F)F)C(=O)CSCc1c(C)noc1C 4.59%
COc1cc(NC(=O)c2cc([N+](=O)[O-])ccc2Br)ccc1NC(=O)c1ccco1 -16.5%
C=CCn1c(SCc2ccc(C(=O)NCCO)cc2)nc2ccccc2c1=O -4.95%
Cc1cc(NC(=O)CN2C(=O)NC(C)(CCc3ccccc3)C2=O)no1 (centres undefined) 10.4%
NC(=O)C1CCN(c2nc(-c3cccc(F)c3)cs2)CC1 -7.85%
C=CCc1ccccc1OCC(O)CN1CCN(CCO)CC1 (centres undefined) 3.81%
O=c1cc(-c2ccccc2)[nH]c2nc(Cl)ccc12 -13.7%
CC(=O)N=c1ncn(CC(COC(C)=O)OC(C)=O)c2nc[nH]c12 (centres undefined) -10.8%
Cc1nnc(NC(=O)CSc2nccn2-c2cccc(C)c2C)s1 -14.2%
CSc1nnc(-c2ccc(C(F)(F)F)cn2)o1 7.33%
Cc1ccc(S(=O)(=O)NC2(C(F)(F)F)NC(=O)N(CCc3ccccc3)C2=O)cc1 (centres undefined) -3.44%
CC1CCCCC1NC(=O)CO/N=C/c1ccc(OC(F)F)cc1 (centres undefined) -11.3%
Cc1cccc(C)c1NC(=O)CSc1nc2c([nH]1)c(=O)n(C)c(=O)n2C -2.1%
CCOC(CNC(=O)C(=O)NCC(c1ccco1)N1CCN(c2ccc(OC)cc2)CC1)OCC (centres undefined) 0.959%
CN(C(=O)C1CCN(c2ncnc3c2nc2n3CCCCC2)CC1)C1CCCCC1 1.35%
[O-][n+]1onc2c1CCc1[nH]c(-c3ccccc3)nc1-2 -36.4%
CCCCC(C(=O)NC(C)(C)C)N(Cc1ccccc1)C(=O)c1snc(C(N)=O)c1N (centres undefined) -2.07%
CCN(CC)C(=O)CSC1c2ccccc2C(=O)N1c1ccccc1 (centres undefined) 4.85%
N=C1C(c2nc3ccccc3s2)=C(O)CN1NC(=O)c1ccc([N+](=O)[O-])cc1 -1.44%
Cc1ccc(CN2CCNC(=O)C2CC(=O)NCc2csc(C(C)C)n2)cc1 (centres undefined) 12.6%
O=C1C=C(c2cccc(Cl)c2O)C[C@@H](c2ccc(F)cc2)C1 -23%
COc1cc(C2NC(=O)NC(c3ccccc3)=C2C(C)=O)c(Br)cc1OCC(N)=O (centres undefined) -8.27%
O=C(CN(C(=O)CCC(=O)Nc1nccs1)c1ccc(F)cc1)NCc1ccc2c(c1)OCO2 21.9%
CCOC(=O)NN1C(=O)c2ccccc2NC1c1ccccc1O (centres undefined) 8.06%
CCO[C@@H]1OC(C(=O)NCc2nc3ccccc3[nH]2)=C[C@H](C2CCCCC2)[C@H]1CCCO -6.97%
O=C(CCNC(=O)Cn1ccc2ccccc2c1=O)NCCC1=CCCCC1 9.22%
Cn1c2cc(B(O)O)sc2c2cnn(Cc3ccccc3F)c(=O)c21 -27.6%
Cc1ccc2cc(C)c(N3CCN(c4ccc(F)cc4)CC3)nc2c1 12.4%
Cc1cc(C)c(C#N)c(SCC(=O)Nc2ccccc2)n1 1.53%
COc1cccc(CNS(=O)(=O)c2ccc3c(c2)CC(C)N3C(C)=O)c1 (centres undefined) -6.62%
C=CC1(C)CC(=O)C2(O)C(C)(O1)C(OC(C)=O)C(O)C1C(C)(C)CCC(O)C12C (centres undefined) 107%
Cc1ccc(Nc2nc(N)nc(CN3CCN(Cc4ccccc4)CC3)n2)cc1Cl 5.19%
NS(=O)(=O)c1cc(C(=O)NCCOc2ccccc2)c(Cl)cc1Cl 8.26%
CCN(CC)C(=O)CSc1nnc(-c2ccc(S(=O)(=O)NCc3ccccc3Cl)cc2)o1 -13.6%
COc1ccccc1C(=O)NCCC(=O)N(C)Cc1cccnc1 9.57%
O=C(NCc1ccccc1Cl)C1CCCO1 (centres undefined) -3.41%
Cc1cc(C)n2nc(C(=O)OC(C)C(=O)c3cc(C)c(C)cc3C)nc2n1 (centres undefined) 23.5%
CCCCn1c(N)c(N(CCOC)C(=O)COc2c(C)cccc2C)c(=O)[nH]c1=O -0.316%
CC(=O)Nc1ccc(NC(=O)CN2C(=O)COc3ccc(S(=O)(=O)N4CCCCC4)cc32)cc1 0.648%
CC(NC(=O)COC(=O)c1cc(=O)[nH]c2ccccc12)c1ccccc1 (centres undefined) -4.46%
CCOC(=O)C1(Cc2ccccc2C)CCCN(C(=O)c2ccc(COC)o2)C1 (centres undefined) 26.3%
CC(Oc1ccccc1)C(=O)NN1Cc2ccccc2C1=N (centres undefined) 8.16%
Cc1ccccc1CN1C[C@@H]2C[C@@H](c3cn(C)nc3-c3ccccc3)N3CCC[C@@]23C1=O 2.86%
Cc1cc2occ(CC(=O)NNC(=O)c3ccccc3F)c2cc1C 3.48%
CC(=O)c1nn(-c2cccc(Br)c2)cc1C(=O)c1cccc2ccccc12 7.96%
CSc1nc(N(C)NC(=O)c2cccc(C)c2)c2ccccc2n1 -3.52%
O=C1CCC(C(=O)N2CCCCO2)CN1Cc1cccc(C(F)(F)F)c1 (centres undefined) 15.4%
COc1cccc(N(CC(=O)NCc2ccccc2)C(=O)CCC(=O)Nc2nccs2)c1 -9.83%
COc1cc([N+](=O)[O-])cc([N+](=O)[O-])c1NC(=O)N1CCOCC1 -0.913%
Oc1ccc(Cn2cc[nH]c2=S)cc1 7.71%
CC12CCC(C(=O)N(NC(=O)c3ccccc3O)C1=O)C2(C)C (centres undefined) 68.7%
O=C(CCSCCc1ccccn1)Nc1nccs1 -1.45%
Cc1cnc(NC(=O)c2ccccn2)s1 6.51%
Cc1ccc(S(=O)(=O)n2cnc3ccccc32)c(C)c1 2.16%
COC(=O)c1ccc(S(=O)(=O)N2CCC(c3nc4ccccc4o3)CC2)cc1 -1%
CCOCCCNC(=O)C(NC(=O)c1ccc(=O)[nH]c1)c1ccc(C)cc1 (centres undefined) -1.24%
CN1CCCc2cc(C#N)c(=O)[nH]c21 4.52%
CCN1C(=S)N[C@@H](c2cccc(C(F)(F)F)c2)C(C(=O)OC)=C1C 0.624%
CNC(=O)C1CCN(S(=O)(=O)c2c(C)noc2/C=C/c2cccc(C)c2)CC1 9.08%
COc1ccc(CCNC(=O)C2CC3Cn4c(nc5cc(C)c(C)cc54)C3N2C)cc1 (centres undefined) -1.1%
Fc1ccc(-n2c(Cc3ccccc3)nnc2SCc2nc(-c3ccc(Cl)cc3)no2)cc1 7.8%
Nc1ccc(Nc2cc(O)c3ncccc3c2)cc1 -16%
C/C(CCC(=O)OC[C@H]1O[C@H](C#Cc2ccccc2)C=C[C@@H]1Oc1ccc(C)cc1)=N\OC[C@@H](O)[C@H]1O[C@@H]2OC(C)(C)O[C@@H]2[C@H]1O -3.15%
COc1ccc(/C=C/C(=O)OCC(=O)NC2CCCCCC2)cc1OC -8.81%
CCCCN(C(=O)c1ccc2ccccc2c1)c1c(N)n(CCCC)c(=O)[nH]c1=O -8.5%
CCOc1ccc(N(CC(=O)NCCc2ccc(F)cc2)S(=O)(=O)c2ccccc2)cc1 -7.25%
O=C1NC2(CCCCCC2)C(=O)N1CCS(=O)(=O)Oc1ccccc1 -2.81%
CCNC(=O)NC(=O)C(C)OC(=O)C1CCN(S(=O)(=O)c2ccccc2F)CC1 (centres undefined) 15.3%
CC(Sc1nncs1)C(=O)NCc1ccc2c(c1)OCO2 (centres undefined) 18.9%
CN(C)c1cc2c(Nc3ccc4c(cnn4Cc4ccccc4)c3)ncnc2cn1 -17.2%
O=C(COc1ccc(Cl)cc1)Nc1ccc2c(c1)OCO2 -1.65%
c1n[nH]c(NCc2ccc3c(c2)OCO3)n1 5.91%
CC(C)(O)C#Cc1ccc(C(=O)N2CCC(C(N)=O)(N3CCCCC3)CC2)cc1 2.47%
CC(CCc1ccccc1)NCC(O)c1cccc([N+](=O)[O-])c1 (centres undefined) 9.45%
Nc1ncnc2c1c(I)cn2[C@@H]1C[C@H](N)[C@@H](O)[C@H]1O -18%

Activity change, negative = inhibition, active:
COc1cc(NC(=O)c2ccccc2NS(=O)(=O)c2ccc(Cl)s2)cc(OC)c1 -75.8%
COc1ccc(N2C(=O)NC(NS(=O)(=O)c3ccc(Cl)cc3)(C(F)(F)F)C2=O)cc1 (centres undefined) -105%
O=C(CO/N=C/c1ccc(OC(F)F)cc1)NCc1ccc(F)cc1 -73.2%
O=C(CSc1nc(-c2ccccc2)cs1)Nc1cccc([N+](=O)[O-])c1 -78.8%
COc1cccc(CNC(=O)c2nnn(CC(=O)Nc3cc(Cl)ccc3C)c2N)c1 -74.4%
N#Cc1nc(Cc2cccc3ccccc23)oc1NCc1ccc2c(c1)OCO2 -94.7%
O=C(Nc1ccccc1Cl)/C(Cl)=C(\Cl)S(=O)c1ccccc1 (centres undefined) -71.3%
CC(=O)N1c2ccc(S(=O)(=O)N(C)CC(=O)N(C)Cc3ccccc3)cc2CC1C (centres undefined) -99.1%
NC(=O)C1(N2CCCCC2)CCN(C(=O)c2ccc(C#Cc3ccccc3)o2)CC1 -75.1%
O=[N+]([O-])c1c(NCCO)cc(Sc2nc3ccccc3s2)c2nonc12 -94.3%
